In all, about 96,000 compounds went through this assay and about 20,000 (21%) were called active. A selection follows. Unmarked numbers belong to inactive results.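 The calls were made as follows: active = CYP2C19 inhibition above a set limit at 5 µM in the primary screen (cut at about 50% in these data); inactive = the rest.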
target: Cytochrome P450 2C19 (Homo sapiens) (UniProt P33261); assay: blockers of cytochrome P450 2C19 activity – biochemical, luminescence, ADME assay, primary screen (AID 778); settings: CYP2C19 Supersomes, luciferin-H EGE luminescence, 30 min; at 5 µM; active compounds read high;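 also: plate controls were negative control wells for no effect and 2.5 mM tranylcypromine positive control for full effect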
Sequence (P33261 whole entry, looked up): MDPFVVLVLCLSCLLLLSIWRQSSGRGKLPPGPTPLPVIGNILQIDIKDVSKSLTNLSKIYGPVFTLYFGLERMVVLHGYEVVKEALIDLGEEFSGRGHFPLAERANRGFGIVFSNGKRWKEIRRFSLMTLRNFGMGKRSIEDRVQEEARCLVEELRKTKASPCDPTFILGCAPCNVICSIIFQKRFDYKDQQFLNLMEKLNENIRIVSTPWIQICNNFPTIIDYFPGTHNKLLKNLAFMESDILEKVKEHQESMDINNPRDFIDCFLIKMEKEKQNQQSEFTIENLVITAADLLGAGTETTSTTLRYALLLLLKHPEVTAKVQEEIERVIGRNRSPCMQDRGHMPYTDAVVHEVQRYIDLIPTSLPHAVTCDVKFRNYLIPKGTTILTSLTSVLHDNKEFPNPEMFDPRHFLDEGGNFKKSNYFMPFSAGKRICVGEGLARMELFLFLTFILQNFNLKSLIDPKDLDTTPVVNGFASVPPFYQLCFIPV

Structure (SMILES)	inhibition
COc1cc(NS(=O)(=O)c2ccc(N=Cc3c(C)[nH]n(-c4ccccc4)c3=O)cc2)nc(OC)n1	-18%
CSCCC(NC(=O)COc1ccccc1)C(=O)OCC(=O)c1cc2ccccc2o1 (stereo not drawn)	28.3%
CC(N)C12CC3CC(CC(O)(C3)C1)C2 (stereo not drawn)	6.1%
COC(=O)c1ccc(NC(=O)CSc2nnc(-c3ccncc3)n2C)cc1	54.6% (active)
CCOc1ccc2nc(NC(=O)CSc3nc4c(c(=O)n(C)c(=O)n4C)n3CC)sc2c1	32.4%
O=C(COc1ncnc2c(Cl)cc(Cl)cc12)N1CCN(S(=O)(=O)c2ccccc2)CC1	-6.9%
Cn1c(=O)c2[nH]c(NCC3CCCO3)nc2n(-c2ccccc2)c1=O (stereo not drawn)	-1%
CC(=NCC1CCCO1)c1c(O)[nH]c(=O)[nH]c1=O (stereo not drawn)	-7.7%
CCCNC(=O)Nc1ccccc1C(=O)Nc1ccc(OC)cc1	40.1%
COc1ccccc1-c1c(C)nn2c(C)c(C(C)=O)cnc12	55% (active)
CCOC(=O)N1CCN(C(=O)Cc2ccc(-n3c(=S)[nH]c4ccccc4c3=O)cc2)CC1	17.9%
O=C(Nc1ccc(S(=O)(=O)N2CCCCC2)cc1)c1cnccn1	9.9%
COc1ccc(-c2nnc(SC(C)C#N)o2)cc1 (stereo not drawn)	10.9%
O=C(O)CCN1C(=O)CC2(CCCCC2)C1=O	-6.7%
CC(=O)N1CCN(C(=O)c2cccc(S(=O)(=O)Nc3ccc(C)cc3)c2)CC1	11.6%
COC(=O)CNS(=O)(=O)c1ccc(OC)cc1	10.3%
COc1ccc(NC(=O)NC2CC3CCCC(C2)N3Cc2ccccc2)cc1 (stereo not drawn)	0.4%
Cc1sc(NC(=S)NC(=O)c2cccs2)nc1-c1ccc(CC(C)C)cc1	4.5%
CCCNC(=S)NC1CC2CCCC(C1)N2CC(C)C (stereo not drawn)	6.3%
COc1cc(/C=C(\C#N)c2nc3c(s2)CC(C)CC3)ccc1O (stereo not drawn)	2.4%
CCCNC(=O)CN(Cc1ccccc1F)S(=O)(=O)c1ccc(C)cc1	64.4% (active)

Structure (SMILES)	inhibition
C/C(Cl)=C\Cn1c(Nc2cccc(C)c2)nc2c1c(=O)n(C)c(=O)n2C	-5.6%
Cn1c(Cn2nnc3ccccc32)nnc1SCC(=O)c1ccccc1F	7.9%
C(=C\c1ccccc1)/CSc1nnc(-c2cccnc2)n1Cc1ccco1	72.6% (active)
CCOC(=O)c1c(C)[nH]c(C(=O)COc2ccc3c(c2)OCO3)c1C	78.4% (active)
CCCc1nc2ccccc2c(=O)n1/N=C/c1ccc(O)c(O)c1	54.2% (active)
c1ccc2[nH]c(NCCN3CCOCC3)nc2c1	7.5%
CCn1c(CNc2ccc(OC)cc2)nnc1SCC(=O)c1ccc(OC)cc1	33.9%
CCOC1CCCCC1NS(=O)(=O)c1ccc(Cl)cc1 (stereo not drawn)	69.5% (active)
Cc1nc([N+](=O)[O-])nn1C12CC3CC(CC(Br)(C3)C1)C2	15.2%
COc1ccc(CCNC(=O)COC(=O)c2ccc[nH]c2=O)cc1	-10.2%
O=C1C2(c3ccccc3)CN(CCCO)CC1(c1ccccc1)CN(CCCO)C2	6.9%
CCOc1ccc(C(=O)NCCCN2CCCC2=O)cc1	15.8%
COc1ccc(N/N=C2/CCCCC2=O)cc1	3.1%
Cn1c(=O)n(C)c2cc(/C=N/NC(=O)c3cccc(Br)c3)ccc21	6.4%
O=C(CSc1nnc(-c2cnccn2)n1Cc1ccco1)c1ccc(Cl)c(Cl)c1	5.6%
O=C(O)c1cscn1	-12.7%
Cc1ccc(NC2=NC(c3ccccc3)n3c(nc(C)cc3=O)N2)cc1 (stereo not drawn)	42.1%
Cn1cccc1C(=O)NC(=O)COC(=O)Cc1coc2ccc3ccccc3c12	31.8%
C=CCn1c(N)c(C(=O)OCC(C)C)c2nc3ccccc3nc21	18.5%
CCOC(=O)/C=c1\s/c(=C\c2ccccc2OC)c(=O)n1CC(=O)N1CCOCC1	-9.3%
Cc1ccc(C(=O)N2CCCC2)c(F)c1F	9.6%

Structure (SMILES)	inhibition
CC(=O)c1cccc(S(=O)(=O)N2CCC(n3nnc4cc(F)ccc43)CC2)c1	43.1%
CC(C)CNC(=S)NNC(=O)c1ccccc1OC(F)F	16.6%
C=C(C)C(=O)Nc1cccc(C(C)=O)c1	-1.5%
Cc1cc(Br)ccc1NC(=O)C1CCCO1 (stereo not drawn)	46.4%
Cn1c(=O)c2c(SCC(=O)N3CCOCC3)nc(C3CC3)nc2n(C)c1=O	8.8%
O=C(NC1(C(F)(F)F)NC(=O)N(Cc2cccnc2)C1=O)c1ccccc1Cl (stereo not drawn)	39.8%
Cc1csc(OCC(=O)Nc2ccc(C)c(C)c2)n1	15.8%
COC(=O)CNC(c1ccccc1Cl)c1cc(Br)ccc1NC(=O)CCN1CCOCC1 (stereo not drawn)	-3.3%
C=CCn1c(N)cc(=O)nc1SCC(=O)Nc1cccc2ccccc12	1%
CC(=O)Oc1cc2c(C(=O)NCCN3CCOCC3)c(C)oc2c2ccccc12	34.2%
Cc1ccc2oc(=O)c3cnn(CC(=O)N4CCCCCC4)c3c2c1	-5.2%
COc1ccccc1N1CCN(C(=O)c2cn(-c3ccccc3)nc2-c2cccnc2)CC1	93.8% (active)
CSCC[C@H](NC(=O)NCCc1ccc(F)cc1)C(=O)O	72.3% (active)
N#Cc1nc(Cc2ccccc2)oc1NCCc1ccccc1	64.7% (active)
CCCCC(=O)Nc1nc(C)c(-c2csc(Nc3ccc(Cl)cc3)n2)s1	45.9%
CCC(C)NC(=O)N[C@@H](CCSC)C(=O)O (stereo partly drawn)	-1.9%
CN(C)c1ccc(/C=C2\NC(=S)N(Cc3ccccc3)C2=O)cc1	57.6% (active)
Cc1ccc(O)c(NC(=O)COc2cc(C)ccc2C)c1	-2.7%
O=c1[nH]c(-c2ccccc2)c(-c2ccccc2)[nH]1	1.3%
COc1cccc(CN2C(=O)CCC2(C)C(=O)NC2CCCCCC2)c1 (stereo not drawn)	8.6%
CCN1CCN(c2c(Cl)cccc2NC(=O)c2ccc(Br)o2)CC1	16%
